Measurements taken from ChEMBL document CHEMBL4513216, “Probing the Open Global Health Chemical Diversity Library for Multistage-Active Starting Points for Next-Generation Antimalarials” (ACS Infect Dis, 2020).
Hit rate of the full screen: of about 69,000 compounds, about 8,600 (12%) showed an effect of 50% or more. This is one part of a sample in which strong results are shown more often than they occur.

These compounds were tested on Plasmodium berghei (assay: Screen against P. berghei liver stage (PbLuc), transformed with Luciferase, at 10uM). Conditions: tested at 10 uM.
Assay type: functional, HepG2
`CC(C)=CCN1CCC2(CC1)CC(=O)N(Cc1cc(F)cc(F)c1)C2` was tested, and the INHIBITION was 38.6%.
With `O=C(Cc1cccc(O)c1)NCCNc1nccc(C(F)(F)F)n1` the INHIBITION was 0.71%.
`CC(=O)N1CCC(C(=O)NC(C)c2cccc(OC(F)F)c2)CC1` (stereo not drawn) gave an INHIBITION of 58.3%.
In the case of `Cn1cc(CC2CCN(C(=O)NCc3cccc(C(N)=O)c3)C2)cn1` (stereo not drawn), the INHIBITION is reported as -51.705%.
`Cc1nc(N2CCN(C(=O)CC3CCCC3)CC2)c2cnn(C)c2n1` showed an INHIBITION of 0.0944%.
In the case of `CC(C)(C)c1nc(CNC2CCCN(c3cccnn3)C2)no1` (stereo not drawn), the INHIBITION is reported as 79.2%.
`CC(C)CS(=O)(=O)N1C[C@@H]2C[C@H](C(=O)N3CCCC3)[C@H](C1)O2` showed an INHIBITION of 32.5%.
In the case of `COc1ccccc1C(=O)N(C)C1CCN(c2ccccn2)CC1`, the INHIBITION is reported as 19.5%.
With `COCCN1CC(=O)N2CC[C@@H](O)C[C@H]2C1=O` the INHIBITION was 10.615%.
`CC(C)(C)CN(CCC#N)Cn1cc(Cl)cn1` showed an INHIBITION of 40.7%.
`CCOCC1c2c(ncn2C(C)C)CCN1C(C)C` (stereo not drawn) was tested, and the INHIBITION was 10.5%.
For `O=C(Nc1ccc(CCN2CCC(O)CC2)cc1)C1CCCCC1`, the INHIBITION was 29.2%.
`O=C(CCn1ccccc1=O)Nc1ccc(C(=O)O)cc1` gave an INHIBITION of 12.7%.
Compound `CCCn1ncc(CN2CCCC(C(=O)c3ccc(SC)cc3)C2)c1C` (stereo not drawn) has an INHIBITION of 83.9%.
`CCOCc1ncn2c1CN(C(=O)c1ccoc1)CC2` gave an INHIBITION of 39.2%.
`Cc1csc(C(C#N)C(=O)NCc2cccnc2)n1` (stereo not drawn) was tested, and the INHIBITION was 26.5%.
`Cc1nccnc1CCC1COCCN1C(=O)CCc1c(C)noc1C` (stereo not drawn) was tested, and the INHIBITION was 9.05%.
`CC(C)c1nnc(CN2CC(n3cccn3)C2)o1` showed an INHIBITION of -145%.
`CC(c1ccco1)N(C(=O)Cn1nc2n(c1=O)CCCCC2)C1CC1` (stereo not drawn) showed an INHIBITION of 5.94%.
`NC(=O)C(NCCc1ccc(Cl)s1)c1ccccc1` (stereo not drawn) showed an INHIBITION of -35.8%.
`CC(C)c1ccc(O)c(C(=O)N2CCN(Cc3cscn3)CC2)c1` showed an INHIBITION of 54.9%.
For `CC(C)NC(=O)C1(Cc2ccccc2-c2cccs2)CCNC1` (stereo not drawn), the INHIBITION was 41.2%.
For `Cn1ccc(C(=O)NC2CCC23CCN(C(=O)c2ccncc2)CC3)c1` (stereo not drawn), the INHIBITION was 13.5%.
For `Cc1cc(C)c2cc(CNCC3CCCO3)c3nn(C)c(=O)n3c2c1` (stereo not drawn), the INHIBITION was 55.2%.
In the case of `NC(=O)C1CCN(C(=O)NCc2ccccc2-n2cccn2)CC1`, the INHIBITION is reported as 44.1%.
Work on `NC(=O)Cn1cc(NC(=O)N2CCCCCC2)cn1` yielded an INHIBITION of 2.5%.
`CN(C)C1CCCN(C(=O)CCc2csc(N)n2)CC1` (stereo not drawn) was tested, and the INHIBITION was 33.9%.
`COCc1ncc(CN2CC(Oc3c(C)cccc3C)C2)cn1` gave an INHIBITION of 31.2%.
`COC(=O)c1ccc(N2CCN(CCS(C)(=O)=O)C(C)C2)cc1` (stereo not drawn) gave an INHIBITION of 0.411%.
With `Fc1ccc(CN2C[C@@H]3OCCN(CCN4CCCC4)[C@@H]3C2)cc1` the INHIBITION was 11.3%.
Work on `CC(=O)N1CCCN(C(=O)CN(C)c2ccc(Cl)cn2)CC1` yielded an INHIBITION of 22.8%.
With `Cc1noc(C2CCN(Cn3cc(Br)cn3)CC2)n1` the INHIBITION was -47%.
`CC(=O)N1CCC2(CCN(C(=O)c3cccc(C(F)(F)F)c3)CC2)C1` was tested, and the INHIBITION was 63.7%.
In the case of `COCCN1C[C@@H]2OCCN(c3ccnc(N(C)C)n3)[C@@H]2C1`, the INHIBITION is reported as -16.9%.
`OCc1cnc(Nc2ccccc2)nc1` gave an INHIBITION of -7.27%.
`COCCN(Cc1cnn(C)c1)C(=O)C1CCN(C2CCCCC2)CC1` gave an INHIBITION of 36.7%.
For `Cc1nccn1-c1cccc(C2CCCN(C3CCCC3)C2)n1` (stereo not drawn), the INHIBITION was 36.7%.
`CC(C1CCN(Cc2cnn(C)c2C2CC2)CC1)N(C)C` (stereo not drawn) showed an INHIBITION of 50.7%.
In the case of `CCn1nc2c(cc1=O)CN(Cc1nc(-c3cccs3)no1)CC2`, the INHIBITION is reported as 60.5%.
`CNC(=O)CCN(C)CC1(c2ccc(Br)cc2)CC1` was tested, and the INHIBITION was -0.532%.
`Fc1cccc(OC2CCN(Cc3ncc[nH]3)CC2)c1` showed an INHIBITION of 40%.
`COCCNC(=O)[C@H]1CN(Cc2nccs2)C[C@H]2OCC[C@@H]12` showed an INHIBITION of -3.19%.
With `Cc1ccc(CN[C@@H]2CO[C@H](CNS(=O)(=O)c3ccccc3)[C@H]2O)cc1` the INHIBITION was 27.5%.
In the case of `CC1CCN(C(=O)CN2CC(c3nc(C4CC4)no3)C2)CC1`, the INHIBITION is reported as 58.1%.
`COCC(=O)Nc1nccn1Cc1ccc(Br)cc1` showed an INHIBITION of 84.2%.
With `O=C(NCCn1ccc(-c2ccccn2)n1)C1CCC1` the INHIBITION was 14.3%.
`CCN1CC(COC(=O)c2cc(C)nn2CC)CC1=O` (stereo not drawn) was tested, and the INHIBITION was 50.4%.
Compound `COCc1cccc(S(=O)(=O)N2CCSCC2)c1` has an INHIBITION of 40%.
In the case of `CCN1CCN(C(=O)c2nc(C)n(-c3ccccc3Cl)n2)CC1`, the INHIBITION is reported as 50.4%.
Compound `CN(C)C(=O)CO[C@H]1CN(Cc2cccc(C#N)c2)[C@@H]2COC[C@H]12` has an INHIBITION of 7.31%.
With `O=C1CCC(C(=O)Nc2cnn(-c3ccccc3Br)c2)N1` (stereo not drawn) the INHIBITION was 47%.
With `Cc1cc(C2CCCN2C(=O)NCc2ccccn2)on1` (stereo not drawn) the INHIBITION was 48.5%.
`CC1CCCN(Cc2coc(-c3cccc(F)c3)n2)C1` (stereo not drawn) gave an INHIBITION of 18.6%.
`CCCc1noc(CN2CCN(c3nccs3)CC2)n1` showed an INHIBITION of -4.16%.
`COc1cc(C(=O)N2CCC(Nc3cccnc3)CC2)ccc1C` was tested, and the INHIBITION was -22.1%.
In the case of `Cc1ccccc1Cn1cnc2oc(C)c(C(=O)O)c2c1=O`, the INHIBITION is reported as 0.348%.
Work on `CC(C)OCc1ncn2c1CN(CC1CC1)CCC2` yielded an INHIBITION of 66%.
Work on `CC(NC(=O)CSCC(N)=O)c1ccc(Oc2ccccc2)cc1` (stereo not drawn) yielded an INHIBITION of 1.86%.
Compound `CN(C)S(=O)(=O)N1CC[C@]2(C[C@H](Oc3cccnc3)CO2)C1` has an INHIBITION of 0%.
For `Cc1ncoc1C(=O)N1CC[C@@]2(C[C@H](NS(C)(=O)=O)CCO2)C1`, the INHIBITION was 35.7%.
For `CNC(=O)N1CCc2cc(C(=O)N(C)C)c(NCC3CC3)nc2CC1`, the INHIBITION was -25%.
With `O=C(C1CCCC1)N1CC2(CCCN(C3COC3)C2)Cc2ccccc21` (stereo not drawn) the INHIBITION was -0.621%.
For `O=C(c1cc(F)ccc1O)N1CCN(C(=O)C2CCC2)CC1`, the INHIBITION was 6.11%.
`CCNC(c1ccc(Cl)cc1)c1cccnc1` (stereo not drawn) was tested, and the INHIBITION was 3.15%.
`CCc1cnc(N2C[C@H]3CN(Cc4csc(C)n4)C(=O)[C@H]3C2)nc1` was tested, and the INHIBITION was 18.5%.
With `Cc1cccc(OCc2ccc(C(=O)N3N=CCC3(O)C(F)(F)F)o2)c1` (stereo not drawn) the INHIBITION was 69.2%.
With `Cc1cc(N2CCC(C(=O)N(C)C)CC2)nc(-c2ccncc2)n1` the INHIBITION was -148%.
`O=C1CC2(CCCC2)CC(=O)N1Cc1nccs1` gave an INHIBITION of 28.4%.
